# Laboratory results as given in the supplement of paper PMC8728848.
# Many of the other results were omitted from the sample, so the strongest signals are more common in it than they were.
# B1: PX9896A-bth-573-26-573 (Bacteroides thetaiotaomicron) (protein)
# chain: ETNNLKTKEDMYKYFGTSKSMLTHVYSYMPQGYQLFATSGGIFTEDRYSMRDCASDDGEFGAYADNIQNTNNGNWSPIKTYDDSWTLYRGIRAANSFIAEIAQVDFTRYEHDGQYTNWMKQLKYFPYEARVLRAHYFFELARRYGDIAMPLEVLTEEEANTIGKTPFSEVISFIVSECDDAANNLPDSYVNEPGAEIGRVTKGFAMAVKSKALLYAASKLHNPSMDTELWKKSAKAAIDIINTGLYSLDPQESANNLDSKEVVLMRINGDDSDFEMFNLPLRMTAGTRTSSLIPYSNYPSQNLVDAFETVNGYKVTLENTGWVCEDPAFDPQSPYENRDKRFYRAILANGMSFKDYTIETFKGGADDGIVSQGGSPTGYFLRKYIQEATSFEPGKEAVSKHHWVIYRYAETLLTYAESMVNAFNDVNYTDETYKYSALWAINEVRKNADMPLIPSMGKDEFMERLYNEWRVEFAFEDHRFWDVRRWKIADTTQRELYGVKIEKQADGTFNFYKNLYETRNWRDCMYLYPIPQSELYKNTNLNPQNTGW
# Legend:
# Experiment in all cases: glycan array binding signal (z-score within array); higher = stronger binding
# Details in all cases: glycan notation: IUPAC condensed, linker removed
# GalNAc6S(b1-4)GlcNAc = biological target: GalNAc6S(b1-4)GlcNAc
# Method in brief: (§1)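 The Consortium for Functional Glycomics database supplied 3228 glycan arrays, of which those lacking an available protein sequence were dropped. The binding signal, a within-array Z-score, was averaged across arrays of the same protein sequence and across linkers. Negative scores can be read as non-binding.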
# Glc(b1-4)Glc = biological target: Glc(b1-4)Glc
# Method in brief: as §1
# [1] = biological target: GlcNAc(b1-3)Gal(b1-3)GalNAc
# Method in brief: as §1
# GlcNAc(b1-3)Gal(b1-4)Glc = biological target: GlcNAc(b1-3)Gal(b1-4)Glc
# Method in brief: as §1
# [2] = biological target: GlcNAc(b1-3)Gal(b1-4)GlcNAc(b1-2)[GlcNAc(b1-3)Gal(b1-4)GlcNAc(b1-6)]Man(a1-6)[GlcNAc(b1-3)Gal(b1-4)GlcNAc(b1-2)Man(a1-3)]Man(b1-4)GlcNAc(b1-4)GlcNAc
# Method in brief: as §1
# [3] = biological target: GlcNAc(b1-3)Gal(b1-4)GlcNAc(b1-3)Gal(b1-4)GlcNAc
# Method in brief: as §1
# [4] = biological target: GlcNAc(b1-4)GlcNAc(b1-4)GlcNAc(b1-4)GlcNAc(b1-4)GlcNAc(b1-4)GlcNAc
# Method in brief: as §1
# [5] = biological target: GlcNAc6S(b1-3)Gal(b1-4)GlcNAc
# Method in brief: as §1
# [6] = biological target: Neu5Ac(a2-3)Gal(b1-3)GalNAc
# Method in brief: as §1
# [7] = biological target: Neu5Ac(a2-3)Gal(b1-3)GlcNAc(b1-2)Man(a1-3)[GlcNAc(b1-4)][Neu5Ac(a2-3)Gal(b1-3)GlcNAc(b1-2)Man(a1-6)]Man(b1-4)GlcNAc(b1-4)GlcNAc
# Method in brief: as §1
# [8] = biological target: Neu5Ac(a2-3)Gal(b1-4)GlcNAc(b1-2)[Neu5Ac(a2-3)Gal(b1-4)GlcNAc(b1-4)]Man(a1-3)[GlcNAc(b1-4)][Neu5Ac(a2-3)Gal(b1-4)GlcNAc(b1-2)[Neu5Ac(a2-3)Gal(b1-4)GlcNAc(b1-6)]Man(a1-6)]Man(b1-4)GlcNAc(b1-4)GlcNAc
# Method in brief: as §1
# [9] = biological target: Neu5Ac(a2-3)Gal(b1-4)GlcNAc(b1-3)Gal(b1-4)GlcNAc(b1-2)Man(a1-3)[Neu5Ac(a2-3)Gal(b1-4)GlcNAc(b1-3)Gal(b1-4)GlcNAc(b1-2)Man(a1-6)]Man(b1-4)GlcNAc(b1-4)GlcNAc
# Method in brief: as §1
# [10] = biological target: Neu5Ac(a2-3)Gal(b1-4)GlcNAc(b1-3)Gal(b1-4)[Fuc(a1-3)]GlcNAc
# Method in brief: as §1
# [11] = biological target: Neu5Ac(a2-3)Gal(b1-4)[Fuc(a1-3)]GlcNAc(b1-2)Man
# Method in brief: as §1
# [12] = biological target: Neu5Ac(a2-3)Gal(b1-4)[Fuc(a1-3)]GlcNAc(b1-3)GalNAc
# Method in brief: as §1
# [13] = biological target: Neu5Ac(a2-3)Gal6S(b1-4)[Fuc(a1-3)]GlcNAc
# Method in brief: as §1
# [14] = biological target: Neu5Ac(a2-3)[GalNAc(b1-4)]Gal(b1-4)GlcNAc(b1-3)GalNAc
# Method in brief: as §1
# [15] = biological target: Neu5Ac(a2-6)Gal(b1-4)GlcNAc(b1-2)Man
# Method in brief: as §1
# [16] = biological target: Neu5Ac(a2-6)Gal(b1-4)GlcNAc(b1-2)Man(a1-6)[GlcNAc(b1-2)Man(a1-3)]Man(b1-4)GlcNAc(b1-4)GlcNAc
# Method in brief: as §1
# [17] = biological target: Neu5Ac(a2-6)Gal(b1-4)GlcNAc(b1-2)[Neu5Ac(a2-6)Gal(b1-4)GlcNAc(b1-4)]Man(a1-3)[GlcNAc(b1-4)][Neu5Ac(a2-6)Gal(b1-4)GlcNAc(b1-2)[Neu5Ac(a2-6)Gal(b1-4)GlcNAc(b1-6)]Man(a1-6)]Man(b1-4)GlcNAc(b1-4)GlcNAc
# Method in brief: as §1
# [18] = biological target: Neu5Ac(a2-6)Gal(b1-4)GlcNAc(b1-2)[Neu5Ac(a2-6)Gal(b1-4)GlcNAc(b1-6)]Man(a1-6)[Neu5Ac(a2-6)Gal(b1-4)GlcNAc(b1-2)Man(a1-3)][GlcNAc(b1-4)]Man(b1-4)GlcNAc(b1-4)GlcNAc
# Method in brief: as §1
# [19] = biological target: Neu5Ac(a2-6)Gal(b1-4)GlcNAc(b1-3)Gal(b1-4)GlcNAc(b1-3)Gal(b1-4)GlcNAc(b1-2)Man(a1-3)[Neu5Ac(a2-6)Gal(b1-4)GlcNAc(b1-3)Gal(b1-4)GlcNAc(b1-3)Gal(b1-4)GlcNAc(b1-2)Man(a1-6)]GalNAc
# Method in brief: as §1
# [20] = biological target: Neu5Ac(a2-8)Neu5Ac(a2-3)[GalNAc(b1-4)]Gal(b1-4)Glc
# Method in brief: as §1
# [21] = biological target: Neu5Ac(a2-8)Neu5Ac(a2-8)Neu5Ac(a2-3)Gal(b1-4)Glc
# Method in brief: as §1
# [22] = biological target: Neu5Ac(a2-8)Neu5Ac(a2-8)Neu5Ac(a2-8)Neu5Ac(a2-3)[GalNAc(b1-4)]Gal(b1-4)Glc
# Method in brief: as §1
# [23] = biological target: Neu5Ac(a2-8)Neu5Gc(a2-3)Gal(b1-4)GlcNAc
# Method in brief: as §1
# Neu5Ac(b2-6)GalNAc = biological target: Neu5Ac(b2-6)GalNAc
# Method in brief: as §1
# Neu5Gc(a2-6)GalNAc = biological target: Neu5Gc(a2-6)GalNAc
# Method in brief: as §1
binder,measurement,setting,value
B1,glycan array binding signal (z-score),GalNAc6S(b1-4)GlcNAc,-0.663
same,glycan array binding signal (z-score),Glc(b1-4)Glc,0.069
same,glycan array binding signal (z-score),[1],-0.077
same,glycan array binding signal (z-score),GlcNAc(b1-3)Gal(b1-4)Glc,0.621
same,glycan array binding signal (z-score),[2],0.497
same,glycan array binding signal (z-score),[3],-0.759
same,glycan array binding signal (z-score),[4],-0.604
same,glycan array binding signal (z-score),[5],0.875
same,glycan array binding signal (z-score),[6],-0.359
same,glycan array binding signal (z-score),[7],-0.678
same,glycan array binding signal (z-score),[8],-0.635
same,glycan array binding signal (z-score),[9],-0.638
same,glycan array binding signal (z-score),[10],-0.535
same,glycan array binding signal (z-score),[11],-0.204
same,glycan array binding signal (z-score),[12],4.79
same,glycan array binding signal (z-score),[13],-0.756
same,glycan array binding signal (z-score),[14],-0.496
same,glycan array binding signal (z-score),[15],-0.386
same,glycan array binding signal (z-score),[16],-0.598
same,glycan array binding signal (z-score),[17],-0.093
same,glycan array binding signal (z-score),[18],-0.82
same,glycan array binding signal (z-score),[19],1.34
same,glycan array binding signal (z-score),[20],-0.414
same,glycan array binding signal (z-score),[21],-0.639
same,glycan array binding signal (z-score),[22],0.475
same,glycan array binding signal (z-score),[23],13.3
same,glycan array binding signal (z-score),Neu5Ac(b2-6)GalNAc,-0.726
same,glycan array binding signal (z-score),Neu5Gc(a2-6)GalNAc,-0.244
